Measles CPE: protection of cells from measles virus; Measles virus-infected cells, CPE protection, absorbance; protection (pct of control), % at 4 µM; 140,000 compounds, 1.5% hits; AID 841; in the data active means protection mostly above about 24%, no sharp cut-off; inactive means mostly below about 26%
CYP2C19 activ: activators of human cytochrome P450 2C19 | recombinant CYP2C19, luciferin-H EGE luminescence; stronger effect = higher value; 0 = fully inhibited enzyme, 1 = untreated enzyme | activation factor at 5 µM | 96,000 tested, under 10 active | AID 1025;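 active means activation factor of at least 2 at 5 µM in the primary screen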;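 further: 0 = wells with 2.5 mM tranylcypromine and 1 = vehicle-only wells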
CYP2C19 inh: blocks human cytochrome P450 2C19 | P33261 | CYP2C19 Supersomes, luciferin-H EGE luminescence, 30 min | inhibition, % at 5 µM | 96,000 compounds, 21% hits | AID 778;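 active means CYP2C19 inhibition above a set limit at 5 µM in the primary screen, cut at about 50% in these data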;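 further: plate controls were negative control wells for no effect and 2.5 mM tranylcypromine positive control for full effect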
CYP2C9 activ: CYP2C9 (human) activation | activation factor at 5 µM | P11712 | AID 1024 | recombinant CYP2C9, luciferin-H conversion, luminescence; stronger effect = higher value; factor 1 = untreated enzyme, 0 = blocked | 96,000 compounds, 1.4% hits;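 active means activation factor of 2 or more for CYP2C9 at a 5 µM dose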;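 further: 0 = sulfaphenazole-blocked wells and 1 = vehicle-only wells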
Target sequence (P11712 whole entry, looked up): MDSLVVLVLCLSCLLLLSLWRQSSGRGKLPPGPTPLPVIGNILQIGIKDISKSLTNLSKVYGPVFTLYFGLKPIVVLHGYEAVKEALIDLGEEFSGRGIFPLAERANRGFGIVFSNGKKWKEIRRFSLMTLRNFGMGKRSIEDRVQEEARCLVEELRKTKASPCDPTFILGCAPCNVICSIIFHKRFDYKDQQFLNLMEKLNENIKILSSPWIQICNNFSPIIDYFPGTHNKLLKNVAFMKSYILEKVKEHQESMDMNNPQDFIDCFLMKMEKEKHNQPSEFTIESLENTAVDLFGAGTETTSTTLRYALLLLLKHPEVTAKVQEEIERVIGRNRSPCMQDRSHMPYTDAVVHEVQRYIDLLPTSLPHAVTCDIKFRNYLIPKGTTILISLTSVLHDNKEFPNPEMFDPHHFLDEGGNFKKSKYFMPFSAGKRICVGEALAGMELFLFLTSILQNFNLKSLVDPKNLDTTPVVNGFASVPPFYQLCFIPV
CYP2C9 inhib: inhibitors of human CYP2C9; P11712; inhibition, % at 5 µM; CYP2C9 Supersomes, luciferin-H conversion, luminescence; AID 777; 96,000 compounds, 20% hits;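 active means blocking of liver enzyme CYP2C9 beyond about 50% at 5 µM, limit read from the data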
* hit, by the source's call; . = no result shown. In the library only some 22% were active in any assay of this set; here they are far more common.

SMILES	Measles CPE	CYP2C19 activ	CYP2C19 inh	CYP2C9 activ	CYP2C9 inhib
COc1ccc(CCC(=O)NCCc2cn3c(C)csc3n2)cc1	4	0.5	53*	1	2
O=C(Nc1cn(-c2ccccc2)nc1-c1cccs1)c1ccco1	3	0.6	37	0.6	35
O=C(O)CCN1C(=O)c2ccc(Oc3ccc4c(c3)C(=O)N(CCC(=O)O)C4=O)cc2C1=O	21	1	3	1.1	-11
COc1ccc(/C(O)=C2/C(=O)C(=O)N(CCCN(C)C)C2c2cccnc2)cc1 (centres undefined)	.	1	-1	1	-2
Cc1occc1C(=O)NC(C)c1ccc2c(c1)OCO2 (centres undefined)	5	0.4	62*	1	-3
Brc1ccc(-c2nc(N/N=C/c3cccnc3)c3ccccc3n2)cc1	10	0.6	43	0.4	64*
CC(C)Cn1c(=O)c(C(=O)N/N=C/c2cccc(F)c2)c(O)c2ccccc21	17	.	.	.	.
Cc1ccc(S(=O)(=O)NCCOc2nc(N3CCOCC3)nc(N3CCOCC3)n2)cc1	63*	0.8	24	0.6	36
COC(=O)c1cc2sccc2n1CC(=O)Nc1ccc(OC)c(OC)c1OC	24	0.1	91*	0.1	88*
COc1ccc(/C=N/NC(=O)c2nn(-c3ccccc3)c(=O)c3c(N)scc23)cc1	51*	1	5	0.7	30
CCCc1cc2c(cc1NC(=O)c1ccccc1Cl)OCO2	4	0.1	94*	0.5	49
O=S(=O)(c1ccccc1)N1CCN=C1SCc1cccc(Cl)c1	3	.	.	.	.
COC(=O)c1cc2n3ccccc3c(C)c(-c3ccccc3)c-2c1C(=O)OC	2	0.5	54*	0.2	81*
O=C(OCC(=O)c1ccccc1Cl)c1cnccn1	18	.	.	.	.
CC(NC(=O)c1cc(-c2ccc3c(c2)OCO3)nc2ccccc12)C(C)(C)C (centres undefined)	20	0.7	30	0.4	56*
Cc1cccc(-n2nnc(C(=O)Nc3ccc(F)cc3)c2N)c1	5	1.1	-6	2.7*	-166
Fc1ccc2c(c1)[C@H]1OCC[C@H]1[C@@H](c1ccco1)N2	22	.	.	.	.
O=C(NC12CC3CC(CC(C3)C1)C2)N1CCC(O)(c2ccc3c(c2)OCO3)CC1	7	0.6	43	1.1	-5
C/C(=N\Nc1nc(-c2cc(C)ccc2C)cs1)c1cc2c(ccc3ccccc32)oc1=O	9	.	.	.	.
CCOc1ccc(OCc2cccc(C(=O)O)c2)cc1	24	0	100*	0	99*
CCOC(=O)C1(CCC(C)C)CC(CSc2nc3ccccc3[nH]2)OC1=O (centres undefined)	23	0.9	14	0.4	58*
COc1ccc(/C=C/C(=O)NCCCn2ccnc2)cc1	2	.	.	.	.
O=C(Nc1ccc2c(c1)OCCO2)c1cccc(S(=O)(=O)N2CCOCC2)c1	5	0.9	5	1	5
COc1ccc(S(=O)(=O)N2C3CCC2CC(NC(=O)C2CC2)C3)cc1 (centres undefined)	14	0.8	18	1	4
CCCCn1c(=O)c(-[n+]2ccccc2)c([O-])c2ccccc21	3	1.1	-14	1.1	-8
SMILES	Measles CPE	CYP2C19 activ	CYP2C19 inh	CYP2C9 activ	CYP2C9 inhib
O=C(O)c1ccc(COc2ccc(/C=N/NC(=O)c3cccs3)cc2)cc1	37	1	-2	0.9	8
Cc1nn2c(Nc3ccccc3)c3c(nc2c1-c1ccccc1)CCC3	26	.	.	.	.
COC(=O)c1c(NC(=O)CSc2nnnn2C)sc(C)c1C	7	0.3	65*	0.3	66*
CCN(CC)C(=O)C1CCCN(c2ccc([N+](=O)[O-])cc2/C=N/NC(=O)c2cccc(Br)c2)C1 (centres undefined)	11	0.5	52*	0.2	85*
CCOC(=O)C1=C(N)N(c2ccc(N3CCCCC3)cc2)C(=O)C1	20	0.6	39	1.5	-47
CSc1ccc(-c2c(C#N)c(N)nc3c2CCCC3)cc1	40*	0.9	14	1.1	-6
CCNC(=S)Nc1nc2c(cc1C(=O)OCC)CCCC2	23	.	.	.	.
CCOC(=O)c1sc(NC(=O)c2cc3n(n2)C(C(F)(F)F)CC(c2ccccc2)N3)c(C(=O)OCC)c1C (centres undefined)	7	0.9	6	0.7	27
COc1ccc(N(CC(=O)Nc2ccc3c(c2)OCO3)S(=O)(=O)c2ccccc2)c(OC)c1	8	0	99*	0	99*
CSc1n[nH]c(-c2sccc2OCc2ccc(C)cc2)n1	6	0.2	83*	0.4	58*
Cc1c(C(=O)OCc2ccccc2)[nH]c2c1C(=O)CC(c1ccco1)C2 (centres undefined)	2	0.5	47	0.1	89*
Cc1nc(N2CCN(Cc3ccccc3)CC2)nc2c1C(=O)CC(c1ccco1)C2 (centres undefined)	12	0.6	40	0.5	54*
CCOC(=O)c1c(N)sc2c1CCC(CC)C2 (centres undefined)	7	0.8	22	0.9	6
COc1cc([N+](=O)[O-])c2ncsc2c1	17*	.	.	.	.
Cc1ccc2nc(Cc3ccc(N)cc3)oc2c1	15	0.3	69*	0.7	32
O=C1OC(NC(=O)c2ccccc2)C(n2cc(CO)nn2)=C1Cl (centres undefined)	43	0.9	13	0.3	66*
Cc1cc2cc(CN(Cc3ccco3)S(=O)(=O)c3c(C)ccc4nsnc34)c(=O)[nH]c2cc1C	12	0.9	8	1	-3
COc1cccc(OC)c1C(=O)N1CCN(Cc2ccccc2C(F)(F)F)CC1	10	0.1	94*	0.1	91*
O=C(CSCc1nc2ccccc2[nH]1)Nc1ccc(Oc2ccccc2)cc1	9	.	.	.	.
CS(=O)(=O)N(Cc1ccccc1)c1ccc(C(=O)Nc2cccnc2)cc1	4	.	.	.	.
Cc1ccc(N(C(=O)Cc2c[nH]c3ccccc23)C(C(=O)NC2CCCCC2)c2ccco2)cc1 (centres undefined)	15	0.2	84*	0.1	94*
O=C(CSCc1ccccc1Cl)NNC(=S)Nc1ccccc1	2	0.1	86*	0.3	75*
CCN(CC(=O)NCc1cccs1)c1ccc(S(=O)(=O)N2CCOCC2)cn1	13	1	-5	0.4	57*
CCOC(=O)c1cccnc1SCC(=O)N(CC)c1cccc(C)c1	9	0.4	65*	0.5	45
